Assay results reported in PubChem BioAssay.
Activity calls are given as the source filed them.

Legend:
[1] = small molecules captured by biotinylated probe aFSTL3 – biochemical, small-molecule microarray, fluorescence 635/667, stem cell growth factor project, primary screen (AID 1064); settings: higher = more signal; small-molecule microarray, probe aFSTL3, fluorescence unless noted;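 further: measures binding of the biotinylated anti-FSTL3 antibody to printed compounds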
[2] = binders from COS7 lysate, DM2A8 probe, primary screen, torsin A project, cell lysate, small-molecule microarray, fluorescence 635/667 (AID 1065); settings: higher = more signal; small-molecule microarray, COS7 cell lysate, probe DM2A8, fluorescence, COS7 lysate expressing mutant human TOR1A unless noted
[3] = small molecules captured by biotinylated probe aFGF2 – biochemical, small-molecule microarray, fluorescence 635/667, stem cell growth factor project, primary screen (AID 1067); settings: higher = more signal; small-molecule microarray, probe aFGF2, fluorescence unless noted;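 further: measures binding of biotinylated aFGF2 protein to printed compounds on slides; z-score merges feature fluorescence and signal-to-noise across triplicate slides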
[4] = small molecules captured by biotinylated probe aFGF10 – biochemical, small-molecule microarray, fluorescence 635/667, stem cell growth factor project, primary screen (AID 1071); settings: higher = more signal; small-molecule microarray, probe aFGF10, fluorescence unless noted;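 further: score merges 667 nm spot intensity and signal to noise from triplicate slides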
[5] = target: Neurogenic locus notch homolog protein 2 (Homo sapiens) (UniProt Q04721); experiment: small molecules binding Notch2 protein – biochemical, small-molecule microarray, 635 nm fluorescence, stem cell growth factors, primary screen (AID 1073); settings: higher = more signal
[6] = target: Pro-neuregulin-1, membrane-bound isoform (Homo sapiens) (UniProt Q02297); experiment: small molecules binding neuregulin-1 protein – biochemical, small-molecule microarray, fluorescence 635/667, psychiatric disease protein project, primary screen (AID 1075); settings: NRG1 binding, 635 nm fluorescence, higher = more signal;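 further: score combines 667 nm spot fluorescence with signal to noise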
[7] = test system: Neuregulin-1 EGF-like domain; experiment: small molecules binding NRG1 EGF domain – biochemical, small-molecule microarray, 635 nm fluorescence, primary screen (AID 1081); settings: higher = more signal;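 further: binding of the protein to compounds printed on small-molecule microarray slides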
[8] = FRG1 expression reporter modulators in myotubes – cell-based, C2C12 myotubes, firefly/Renilla luciferase, luminescence, FRG1 inhibition for FSHD, primary screen (AID 1084); settings: FRG1 promoter luciferase; higher = more signal, called active from +8 up or from −8 down unless noted
[9] = small molecules captured by biotinylated probe aFST – biochemical, small-molecule microarray, fluorescence 635/667, stem cell growth factor project, primary screen (AID 1086); settings: higher = more signal;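 further: score merges 667 nm fluorescence with signal-to-noise of each printed compound spot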
[10] = binders of probe aHhip on microarray, primary screen, stem cell growth factor project, biochemical, small-molecule microarray, fluorescence 635/667 (AID 1087); settings: higher = more signal;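 further: score merges spot fluorescence at 667nm with spot signal to noise ratio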

Sequence of Neurogenic locus notch homolog protein 2 (Homo sapiens) (Q04721 whole entry, looked up, canonical isoform): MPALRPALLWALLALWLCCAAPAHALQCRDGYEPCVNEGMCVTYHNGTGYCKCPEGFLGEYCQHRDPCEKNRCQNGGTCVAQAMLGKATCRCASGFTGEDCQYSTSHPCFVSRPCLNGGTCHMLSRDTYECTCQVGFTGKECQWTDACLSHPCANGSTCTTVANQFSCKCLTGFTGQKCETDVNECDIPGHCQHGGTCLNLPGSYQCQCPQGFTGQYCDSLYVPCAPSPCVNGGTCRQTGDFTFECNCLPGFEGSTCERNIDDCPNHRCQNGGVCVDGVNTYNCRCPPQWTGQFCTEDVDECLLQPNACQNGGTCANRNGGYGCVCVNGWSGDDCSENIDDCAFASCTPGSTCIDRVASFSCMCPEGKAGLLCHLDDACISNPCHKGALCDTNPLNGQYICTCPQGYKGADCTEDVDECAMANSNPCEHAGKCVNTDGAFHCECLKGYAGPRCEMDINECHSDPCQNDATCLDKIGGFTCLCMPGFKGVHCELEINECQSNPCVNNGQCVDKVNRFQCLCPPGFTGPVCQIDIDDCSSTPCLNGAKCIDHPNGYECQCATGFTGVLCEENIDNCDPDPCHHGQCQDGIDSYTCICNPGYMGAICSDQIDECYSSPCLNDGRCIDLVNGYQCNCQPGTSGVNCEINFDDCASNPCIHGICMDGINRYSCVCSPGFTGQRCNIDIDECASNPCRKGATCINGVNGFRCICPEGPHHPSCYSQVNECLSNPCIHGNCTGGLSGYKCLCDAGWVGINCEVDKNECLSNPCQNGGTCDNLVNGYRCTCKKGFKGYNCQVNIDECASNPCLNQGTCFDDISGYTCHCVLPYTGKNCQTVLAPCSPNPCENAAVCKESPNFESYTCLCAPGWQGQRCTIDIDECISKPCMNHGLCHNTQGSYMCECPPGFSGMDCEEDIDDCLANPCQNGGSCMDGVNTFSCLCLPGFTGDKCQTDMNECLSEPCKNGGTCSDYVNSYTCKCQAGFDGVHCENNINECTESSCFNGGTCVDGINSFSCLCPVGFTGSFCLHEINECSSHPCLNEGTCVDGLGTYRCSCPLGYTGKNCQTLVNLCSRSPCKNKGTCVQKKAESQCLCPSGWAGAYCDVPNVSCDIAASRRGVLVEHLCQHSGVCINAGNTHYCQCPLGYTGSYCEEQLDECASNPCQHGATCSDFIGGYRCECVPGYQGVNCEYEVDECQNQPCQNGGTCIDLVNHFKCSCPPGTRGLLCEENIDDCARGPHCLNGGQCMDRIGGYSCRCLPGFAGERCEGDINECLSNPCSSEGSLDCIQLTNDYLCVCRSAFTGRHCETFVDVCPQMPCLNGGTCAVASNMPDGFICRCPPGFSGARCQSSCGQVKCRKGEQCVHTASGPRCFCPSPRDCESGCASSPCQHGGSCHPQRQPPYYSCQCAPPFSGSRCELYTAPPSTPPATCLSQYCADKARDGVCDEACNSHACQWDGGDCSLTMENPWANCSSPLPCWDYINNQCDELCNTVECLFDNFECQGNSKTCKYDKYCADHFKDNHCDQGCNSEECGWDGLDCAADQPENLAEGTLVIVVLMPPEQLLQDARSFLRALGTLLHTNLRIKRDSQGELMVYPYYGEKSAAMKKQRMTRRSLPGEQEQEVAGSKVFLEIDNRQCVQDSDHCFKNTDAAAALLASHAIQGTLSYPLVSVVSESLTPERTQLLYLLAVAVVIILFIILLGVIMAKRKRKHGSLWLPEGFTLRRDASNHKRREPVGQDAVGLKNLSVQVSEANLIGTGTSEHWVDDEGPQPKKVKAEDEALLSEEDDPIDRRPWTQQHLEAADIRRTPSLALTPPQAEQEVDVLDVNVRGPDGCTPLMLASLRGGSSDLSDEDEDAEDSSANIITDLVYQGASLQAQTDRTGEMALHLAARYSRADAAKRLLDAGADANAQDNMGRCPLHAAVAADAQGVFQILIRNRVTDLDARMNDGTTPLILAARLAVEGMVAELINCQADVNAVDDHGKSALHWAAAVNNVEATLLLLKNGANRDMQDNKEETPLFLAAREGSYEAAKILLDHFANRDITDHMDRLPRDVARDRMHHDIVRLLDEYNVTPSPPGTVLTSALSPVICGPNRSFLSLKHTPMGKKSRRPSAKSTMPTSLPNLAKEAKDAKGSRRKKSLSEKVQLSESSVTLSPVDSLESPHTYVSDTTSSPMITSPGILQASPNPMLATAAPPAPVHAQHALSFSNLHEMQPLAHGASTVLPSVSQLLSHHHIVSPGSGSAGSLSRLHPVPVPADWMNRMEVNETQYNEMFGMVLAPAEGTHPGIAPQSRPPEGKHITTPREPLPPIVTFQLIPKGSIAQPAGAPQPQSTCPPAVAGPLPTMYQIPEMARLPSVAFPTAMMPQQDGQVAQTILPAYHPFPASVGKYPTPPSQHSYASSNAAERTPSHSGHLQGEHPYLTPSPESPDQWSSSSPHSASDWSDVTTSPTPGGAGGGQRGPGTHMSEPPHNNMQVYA
Sequence of Pro-neuregulin-1, membrane-bound isoform (Homo sapiens) (Q02297 whole entry, looked up, the tested form may be a part, canonical isoform): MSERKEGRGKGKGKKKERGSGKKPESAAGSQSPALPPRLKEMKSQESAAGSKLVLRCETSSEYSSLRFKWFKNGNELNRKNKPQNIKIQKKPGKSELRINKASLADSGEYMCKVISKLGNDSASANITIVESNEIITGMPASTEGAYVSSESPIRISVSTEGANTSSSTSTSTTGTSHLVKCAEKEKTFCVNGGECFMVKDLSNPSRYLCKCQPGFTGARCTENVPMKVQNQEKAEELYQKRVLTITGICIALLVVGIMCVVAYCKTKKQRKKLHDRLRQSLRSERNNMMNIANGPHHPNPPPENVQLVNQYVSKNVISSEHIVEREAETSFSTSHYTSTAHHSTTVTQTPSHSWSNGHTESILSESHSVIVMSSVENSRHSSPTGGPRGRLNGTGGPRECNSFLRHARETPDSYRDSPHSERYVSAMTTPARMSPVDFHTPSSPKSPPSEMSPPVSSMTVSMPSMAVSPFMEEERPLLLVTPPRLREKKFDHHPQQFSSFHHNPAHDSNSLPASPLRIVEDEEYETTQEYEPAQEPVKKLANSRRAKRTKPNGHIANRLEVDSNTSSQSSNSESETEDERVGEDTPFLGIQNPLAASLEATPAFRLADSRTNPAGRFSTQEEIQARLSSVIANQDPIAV

## CCCC=C(CCC)[C@@H](NP(=O)(c1ccccc1)c1ccccc1)c1ccccc1
[1]
  composite z-score: -0.335
[2]
  composite z-score: 0.0595
[3]
  composite z-score: 0.0354
[4]
  composite z-score: 0.33
[5]
  composite z-score: 1.25
[6]
  composite z-score: -0.0154
[7]
  composite z-score: 0.318
[8]
  z-score: -0.763 (inactive)
[9]
  composite z-score: 0.714
[10]
  composite z-score: 0.408

## OCc1ccc(C2=CC(C3CC3)N(Cc3sc4ccccc4c3Cl)CC2)cc1 (stereo not given)
[1]
  composite z-score: 0.0908
[2]
  composite z-score: 1.02
[3]
  composite z-score: -0.107
[4]
  composite z-score: 0.261
[5]
  composite z-score: 0.166
[6]
  composite z-score: 0.503
[7]
  composite z-score: 1.14
[8]
  z-score: -1.71 (inactive)
[9]
  composite z-score: 0.19
[10]
  composite z-score: -0.0296

## CCOC(=O)[C@H]1CC=C2C(=O)Oc3ccccc3[C@@H]21
[1]
  composite z-score: 0.0468
[2]
  composite z-score: -0.775
[3]
  composite z-score: -0.083
[4]
  composite z-score: -0.491
[5]
  composite z-score: -0.316
[6]
  composite z-score: 0.833
[7]
  composite z-score: -0.169
[8]
  z-score: 0.48 (inactive)
[9]
  composite z-score: -0.203
[10]
  composite z-score: -0.0645

## COc1cc2c(cc1O)C(C)N(C)CC2 (stereo not given)
[1]
  composite z-score: 0.661
[2]
  composite z-score: -0.144
[3]
  composite z-score: -0.0345
[4]
  composite z-score: -0.021
[5]
  composite z-score: 0.358
[6]
  composite z-score: -0.0581
[7]
  composite z-score: 1.14
[8]
  z-score: -1.13 (inactive)
[9]
  composite z-score: -0.0662
[10]
  composite z-score: 0.176

## C[C@@H]1OC=C2[C@@H](O)[C@H]3O[C@H]3C(=O)[C@]23[C@H]1[C@H]1C2=C([C@@H](O)[C@H]4O[C@H]4C2=O)[C@@H]3O[C@@H]1C
[1]
  composite z-score: -0.532
[2]
  composite z-score: 0.0437
[3]
  composite z-score: -0.169
[4]
  composite z-score: -0.0391
[5]
  composite z-score: 0.121
[6]
  composite z-score: -0.854
[7]
  composite z-score: -0.372
[8]
  z-score: -0.165 (inactive)
[9]
  composite z-score: -0.192
[10]
  composite z-score: 0.0274

## c1ccc(-c2cc3c(nc2-c2ccccc2)CCNC3)cc1
[1]
  composite z-score: 0.0329
[2]
  composite z-score: -0.112
[3]
  composite z-score: -0.0494
[4]
  composite z-score: -0.296
[5]
  composite z-score: -0.634
[6]
  composite z-score: -0.0361
[7]
  composite z-score: -0.969
[8]
  z-score: -0.148 (inactive)
[9]
  composite z-score: 0.0294
[10]
  composite z-score: -0.374

## COC(=O)[C@H]1[C@@H](O)[C@@]2(O)c3c(OC)cc(OC)cc3O[C@@]2(c2ccc(OC)cc2)[C@@H]1c1ccccc1
[1]
  composite z-score: -0.327
[2]
  composite z-score: 0.287
[3]
  composite z-score: -0.0894
[4]
  composite z-score: 0.52
[5]
  composite z-score: 0.514
[6]
  composite z-score: 0.167
[7]
  composite z-score: 0.357
[8]
  z-score: 0.128 (inactive)
[9]
  composite z-score: 0.0836
[10]
  composite z-score: -0.152

## CCCc1cc2c(n1Cc1ccco1)C(C)C1CN(C(=O)c3ccccc3)C(C)(C(=O)OC)C21 (stereo not given)
[1]
  composite z-score: 1.03
[2]
  composite z-score: 1.05
[3]
  composite z-score: 0.13
[4]
  composite z-score: 0.657
[5]
  composite z-score: 1.66
[6]
  composite z-score: 1.35
[7]
  composite z-score: 1.09
[8]
  z-score: 0.301 (inactive)
[9]
  composite z-score: 0.802
[10]
  composite z-score: 1.05

## COC(=O)[C@@]1(Cc2ccccc2)[C@H]2c3cc(C(=O)N(C)C)[nH]c3C[C@H]2CN1C(=O)c1ccccc1
[1]
  composite z-score: 0.469
[2]
  composite z-score: -0.365
[3]
  composite z-score: -0.0063
[4]
  composite z-score: -0.12
[5]
  composite z-score: 0.335
[6]
  composite z-score: 1.03
[7]
  composite z-score: 0.954
[8]
  z-score: 1.82 (inactive)
[9]
  composite z-score: -0.0765
[10]
  composite z-score: 0.0176

## O=P(c1ccccc1)(c1ccccc1)N1CC2(CC2)CC(O)(c2ccccc2)C1 (stereo not given)
[1]
  composite z-score: 0.234
[2]
  composite z-score: -0.86
[3]
  composite z-score: 0.0316
[4]
  composite z-score: 0.862
[5]
  composite z-score: 1.65
[6]
  composite z-score: 0.963
[7]
  composite z-score: 1.33
[8]
  z-score: -2.28 (inactive)
[9]
  composite z-score: 0.553
[10]
  composite z-score: 0.21

## CCCC[C@@H]1C[C@H]1[C@@H](NP(=O)(c1ccccc1)c1ccccc1)c1ccc(Cl)cc1
[1]
  composite z-score: 1.68
[2]
  composite z-score: -1.94
[3]
  composite z-score: -0.129
[4]
  composite z-score: -0.0013
[5]
  composite z-score: -0.438
[6]
  composite z-score: 0.291
[7]
  composite z-score: 0.142
[8]
  z-score: 0.695 (inactive)
[9]
  composite z-score: -0.22
[10]
  composite z-score: -0.0994

## CCCc1cc2c(n1Cc1ccc(C)cc1)C(C)C1CN(C(=O)c3ccccc3)C(C)(C(=O)OC)C21 (stereo not given)
[1]
  composite z-score: 1.37
[2]
  composite z-score: 1.32
[3]
  composite z-score: 0.459
[4]
  composite z-score: 1.14
[5]
  composite z-score: 1.43
[6]
  composite z-score: 1.32
[7]
  composite z-score: 1.08
[8]
  z-score: -0.876 (inactive)
[9]
  composite z-score: 1.95
[10]
  composite z-score: 0.321

## CN1CCC(c2ccc(CO)cc2)=CC1c1cccs1 (stereo not given)
[1]
  composite z-score: -0.182
[2]
  composite z-score: -0.191
[3]
  composite z-score: -0.128
[4]
  composite z-score: -0.53
[5]
  composite z-score: -0.131
[6]
  composite z-score: 0.0188
[7]
  composite z-score: 1.04
[8]
  z-score: 1.68 (inactive)
[9]
  composite z-score: 0.13
[10]
  composite z-score: -0.134

## CN1CCC(c2ccc(CO)cc2)=CC1C1CC1 (stereo not given)
[1]
  composite z-score: -0.394
[2]
  composite z-score: -0.0038
[3]
  composite z-score: -0.158
[4]
  composite z-score: -0.301
[5]
  composite z-score: -0.616
[6]
  composite z-score: -0.292
[7]
  composite z-score: 0.839
[8]
  z-score: 0.666 (inactive)
[9]
  composite z-score: -0.337
[10]
  composite z-score: -0.164

## CCOC(=O)[C@H]1CC=C2C(=O)Oc3ccc(Br)cc3[C@@H]21
[1]
  composite z-score: 0.165
[2]
  composite z-score: 0.384
[3]
  composite z-score: -0.161
[4]
  composite z-score: -0.332
[5]
  composite z-score: -0.664
[6]
  composite z-score: 0.994
[7]
  composite z-score: 0.727
[8]
  z-score: -0.818 (inactive)
[9]
  composite z-score: -0.598
[10]
  composite z-score: -0.134

## CCCc1cc2c(n1CCO)C(C)C1CN(C(=O)c3ccccc3)C(C)(C(=O)OC)C21 (stereo not given)
[1]
  composite z-score: 1.44
[2]
  composite z-score: 1.73
[3]
  composite z-score: 0.374
[4]
  composite z-score: 0.0514
[5]
  composite z-score: 1.66
[6]
  composite z-score: 1.21
[7]
  composite z-score: 1.14
[8]
  z-score: 2.02 (inactive)
[9]
  composite z-score: 1.44
[10]
  composite z-score: 0.593
